# Data published in PubChem BioAssay.
# For some of these results: Entries with a potency or affinity are not part of this list. The source made the active and inactive calls.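 Rule for the calls, unless noted: active = a fitted half-maximal concentration no higher than twice the top valid tested dose, with signal falling as cells die; inconclusive = flat curve between -70% and -30%, or poor fit; inactive = the rest, including signal rising instead of falling.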
# Key:
# [1] = molecular target: Alpha-bungarotoxin (Bungarus multicinctus) (UniProt P60615); assay: compounds binding labelled alpha-BTX control protein – biochemical, small-molecule microarray, Alexa647 label, 635/667 nm fluorescence, artefact control for SMM control protein annotation, profiling panel (AID 1117); conditions: alpha-BTX-A647 binding fluorescence, higher = more signal
# [2] = test system: XIP peptide (Xip251-270) binding; assay: XIP fragment 251-270 binding compounds – biochemical, small-molecule microarray, fluorescence 635/667 nm, 0.1 µg/mL protein, primary screen (AID 1182); conditions: fluorescent protein binding, 635 nm, higher = more signal, called active from +8 up or from −8 down
# XIP peptide (Xip251-270) = assay: compounds binding XIP fragment 251-270 – biochemical, small-molecule microarray, fluorescence 635/667 nm, 0.5 µg/mL protein, primary screen (AID 1183); conditions: fluorescence 635 nm, higher = more signal
# [3] = blood-stage malaria parasite viability loss – strain 3D7, DAPI fluorescence, 100 nL, primary screen (AID 1184);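 note: parasites grown inside human red blood cells in medium with human serum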; conditions: P. falciparum 3D7 growth, 3 d, higher = more signal
# [4] = molecular target: Homeobox protein Hox-A13 (Mus musculus) (UniProt Q62424); assay: disruptors of Hoxa13 oligonucleotide interaction – biochemical, fluorescence polarization, labeled oligonucleotide, primary screen (AID 1185); conditions: Hoxa13:DNA binding, 15 min, higher = more signal, called active from +8 up or from −8 down
# [5] = blockers of DNA damage checkpoint Chk1 activation – imaging, HeLa, hydroxyurea, phospho-Chk1 antibody, percent positive cells, primary screen (AID 1186; call rule not given here); conditions: hydroxyurea-induced phospho-Chk1 immunofluorescence imaging, higher = more signal
# [6] = blockers of DNA damage checkpoint Chk1 activation – imaging, HeLa, hydroxyurea, phospho-Chk1 nuclear intensity, primary screen (AID 1187; call rule not given here); conditions: hydroxyurea-induced phospho-Chk1 immunofluorescence imaging, higher = more signal
# [7] = viability loss in HeLa cells – cell-based, ATP luminescence, cherry-pick samples, cytotoxicity control, dose response (AID 687004); conditions: ATP luminescence (CellTiter-Glo), 48 h; series mostly up to 26 µM;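 note: 0% = neutral control median and -100% = staurosporine 10 µM control median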
# Sequence of Homeobox protein Hox-A13 (Mus musculus) (Q62424 whole entry, looked up): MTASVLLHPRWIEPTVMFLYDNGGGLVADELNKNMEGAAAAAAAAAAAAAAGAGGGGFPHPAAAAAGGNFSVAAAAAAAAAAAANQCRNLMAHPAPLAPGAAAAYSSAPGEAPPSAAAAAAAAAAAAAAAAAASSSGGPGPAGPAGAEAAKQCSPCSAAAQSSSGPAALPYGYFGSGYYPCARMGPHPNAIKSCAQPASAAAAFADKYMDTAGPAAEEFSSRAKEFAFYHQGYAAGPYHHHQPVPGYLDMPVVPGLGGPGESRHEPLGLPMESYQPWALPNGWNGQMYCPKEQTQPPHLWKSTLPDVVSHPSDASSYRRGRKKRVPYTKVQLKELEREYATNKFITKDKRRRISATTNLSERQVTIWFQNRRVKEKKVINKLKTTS
# Sequence of Alpha-bungarotoxin (Bungarus multicinctus) (P60615 whole entry, looked up, the tested form may be a part): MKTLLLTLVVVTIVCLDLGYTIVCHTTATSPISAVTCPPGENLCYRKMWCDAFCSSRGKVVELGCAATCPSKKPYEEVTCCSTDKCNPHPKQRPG
structure (smiles),measurement,setting,value
CC(C)(C)OC(=O)CC[C@]1(C(=O)NCc2ccccc2)COC(c2ccc(OCCCO)cc2)=N1,composite z-score,[1],2.47
same,composite z-score,[2],1.45 (inactive)
same,composite z-score,XIP peptide (Xip251-270),0.0144
same,z-score,[3],-0.561
same,z-score,[4],-5.02 (inactive)
same,z-score,[5],0.0879 (inactive)
same,z-score,[6],0.166 (inactive)
COc1ccc(/C=C/C(=O)c2cccc(OCC(=O)OC(C)(C)C)c2)cc1,composite z-score,[1],0.45
same,composite z-score,[2],0.401 (inactive)
same,composite z-score,XIP peptide (Xip251-270),0.247
same,z-score,[3],-0.732
same,z-score,[4],-3.31 (inactive)
same,z-score,[5],-0.0499 (inactive)
same,z-score,[6],0.373 (inactive)
COCCOC(=O)N1C(=O)[C@@]2(c3cc(C#CC4(O)CCCCCC4)ccc31)[C@H](c1ccccc1OCCO)N1[C@H](c3ccccc3)[C@H](c3ccccc3)OC(=O)[C@H]1[C@@H]2C(=O)Nc1nc2ccccc2s1,composite z-score,[1],2.25
same,composite z-score,[2],1.65 (inactive)
same,composite z-score,XIP peptide (Xip251-270),0.649
same,z-score,[3],-1.67
same,z-score,[4],4.08 (inactive)
same,z-score,[5],-0.201 (inactive)
same,z-score,[6],-0.38 (inactive)
COc1ccc([Si](C)(C)[C@@H]2[C@@H](CCn3cc([C@H](O)c4ccccc4)nn3)O[C@]3(C(=O)N(C)c4c(Br)cc(C)cc43)[C@H]2C)cc1,composite z-score,[1],0.178
same,composite z-score,[2],0.512 (inactive)
same,composite z-score,XIP peptide (Xip251-270),0.202
same,z-score,[3],-1.22
same,z-score,[4],-3.19 (inactive)
same,z-score,[5],-0.973 (inactive)
same,z-score,[6],-0.208 (inactive)
C=CCC(OC(C)=O)[C@@H]1[C@@H](N(Cc2ccc(-c3cccc(C(F)(F)F)c3)o2)C(=O)c2ccc(-c3ccccc3)cc2)c2cc(OCCCO)ccc2N1C(=O)Cc1ccc(OC)cc1 (stereo partly specified),composite z-score,[1],0.497
same,composite z-score,[2],0.163 (inactive)
same,composite z-score,XIP peptide (Xip251-270),-0.653
same,z-score,[3],-0.809
same,z-score,[4],-0.497 (inactive)
same,z-score,[5],-0.138 (inactive)
same,z-score,[6],-0.0148 (inactive)
COc1ccc(C#Cc2ccc3c(c2)O[C@H](CN(C)C(=O)Nc2cccc(OC)c2)[C@H](C)CN([C@@H](C)CO)S3(=O)=O)cc1,outcome,[7],inactive
C[C@@H]1CN([C@@H](C)CO)C(=O)c2cc(N(C)C)ccc2O[C@@H]1CN(C)C(=O)Nc1ccc(C(F)(F)F)cc1,outcome,[7],inactive
COCC#Cc1cnc2c(c1)C(=O)N([C@@H](C)CO)C[C@@H](C)[C@@H](CN(C)C(=O)C1CC1)O2,outcome,[7],inactive
O=C(NCc1ccc(F)cc1)C1C2C=CC3(CN(Cc4cccnc4)C(=O)C13)O2 (stereo unspecified),outcome,[7],inactive
O=C(NCC[C@H]1CC[C@H](NS(=O)(=O)c2ccc(F)cc2)[C@@H](CO)O1)c1ccc2c(c1)OCO2,outcome,[7],inactive
COc1ccccc1NC(=O)N[C@@H]1CC[C@@H](CCn2cc(C3(O)CCCC3)nn2)O[C@H]1CO,outcome,[7],inactive
CC(C)NC(=O)Nc1ccc2c(c1)C(=O)N([C@@H](C)CO)C[C@@H](C)[C@@H](CN(C)C(=O)c1ccncc1)OCCCC[C@@H](C)O2,outcome,[7],inactive
CCC(C)(C(=O)Nc1cccc(C)c1)N1CCC1=O (stereo unspecified),outcome,[7],inactive
CN1C(=O)c2cc(NS(=O)(=O)c3cccc(F)c3)ccc2OC[C@H]2O[C@H](CC(=O)O)CC[C@H]21,outcome,[7],inactive
C[C@H]1CCCCO[C@H](CN(C)Cc2ccncc2)[C@@H](C)CN([C@@H](C)CO)C(=O)c2cc(NC(=O)CCCN(C)C)ccc2O1,outcome,[7],inactive
O=C(Cc1ccccc1)N[C@H]1C=C[C@@H](CC(=O)N2CCOCC2)O[C@H]1CO,outcome,[7],inactive
O=C(C[C@@H]1C=C[C@@H](NC(=O)c2cccc(F)c2)[C@H](CO)O1)NCCN1CCCC1,outcome,[7],inactive
Cc1noc(C)c1NC(=O)Nc1cccc2c1O[C@@H](CN(C)S(=O)(=O)c1cn(C)cn1)[C@@H](C)CN([C@@H](C)CO)C2=O,outcome,[7],inactive
CCC(C)(C(=O)NC1CCCC1)N(C(C)=O)c1ccc(C)cc1 (stereo unspecified),outcome,[7],inactive
O=C([C@@H]1[C@@H](CO)[C@@H]2Cn3c(cccc3=O)[C@@H]2N1CCC(F)(F)F)N1CCCCC1,outcome,[7],inactive
Cc1noc(C)c1S(=O)(=O)N(C)C[C@H]1OCCCC[C@@H](C)Oc2ccc(NC(=O)CCCCCC(=O)Nc3ccccc3N)cc2C(=O)N([C@@H](C)CO)C[C@@H]1C,outcome,[7],inactive
O=C(C[C@H]1CC[C@H]2[C@@H](COC[C@H](O)CN2Cc2cccc(Cl)c2)O1)Nc1nccs1,outcome,[7],inactive
C[C@H]1CN([C@@H](C)CO)C(=O)c2cccc(NS(C)(=O)=O)c2O[C@@H]1CN(C)Cc1ccc(-c2ccccc2)cc1,outcome,[7],inactive
C[C@H](CO)N1C[C@H](C)[C@H](CN(C)C(=O)c2ccccn2)Oc2ncc(-c3ccccc3)cc2C1=O,outcome,[7],inactive
CC(C)NC(=O)N1CC[C@@H]2[C@@H](CO)N(C)c3ccc(-c4cccc(F)c4)cc3[C@@H]21,outcome,[7],inactive
CCC(C)(C(=O)NC1CCCCC1)N(C(=O)C1CCC(=O)N1)c1ccccc1 (stereo unspecified),outcome,[7],inactive
O=C(C[C@H]1CC[C@H](NC(=O)Nc2ccc(C(F)(F)F)cc2)[C@H](CO)O1)NCc1cccc(F)c1,outcome,[7],inactive
CC(C)NC(=O)N(C)C[C@H]1Oc2c(NC(=O)C3CCCCC3)cccc2C(=O)N([C@H](C)CO)C[C@H]1C,outcome,[7],inactive
Cc1ccc(NC(=O)C2(C)CCCN2CC(C)C)cc1C (stereo unspecified),outcome,[7],inactive
COc1ccc(NC(=O)N(C)C[C@@H]2OCCCC[C@H](C)Oc3ccc(NC(=O)Nc4ccc5c(c4)OCO5)cc3C(=O)N([C@H](C)CO)C[C@@H]2C)cc1,outcome,[7],inactive
C[C@@H]1CN([C@H](C)CO)C(=O)c2cc(NS(=O)(=O)c3ccccc3)ccc2O[C@H]1CN(C)C(=O)NC1CCCCC1,outcome,[7],inactive
